# Screening results from PubChem.
# Hits are enriched below; roughly 17% of the tested compounds scored in any of these assays.
# HT1080-NT tox: kills 2HG-producing HT-1080-NT fibrosarcoma cells; AID 686970; 360,000 compounds, 1.6% hits; HT-1080-NT fibrosarcoma viability, CellTiter-Glo ATP luminescence, 48 h; Potency, µM (titrated, usually from 46.1 µM), without a hit: at the highest dose activity, negative = less viability, hits mostly cytotoxic;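 also: NT is the 2HG producing partner of a matched IDH1 knockdown line; 0% = DMSO-treated cells and -100% = media-only wells without cells; nearly all actives have a fitted effect of over 55% in size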
#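 Fibrosarcoma NT cells, 750 per well in 5% FBS RPMI, were exposed to compound for 48 hours. Viability: CellTiter-Glo luminescence.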
# TGFb SMAD3 inh: blocks TGF-b signaling; HepG2 CAGA-GFP TGF-b/SMAD3 reporter, GFP fluorescence, 18 h; TGF-beta stimulated, 500 pg/mL final; Potency, µM (highest dose often 46.1 µM), for inactives: at the top dose activity, negative = inhibition, most hits filed as inhibitors; 410,000 compounds, 1.2% hits; AID 588855; also: % is scaled to controls: 0 for no effect and ±100 for the full control effect; nearly all actives have a fitted effect of over 65% in size
#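 First, reporter cells (HEPG2 CAGA-GFP) rested 2 h at 37 degrees C. Next, compounds were pinned in and TGF-beta added to 500 pg/mL final. After 18 h, GFP was imaged per cell and summed per well.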
# HepG2 tox: HepG2 cytotoxicity, counter-screen for TGF-b inhibitors; 410,000 compounds, 0.76% hits; HepG2 CAGA-GFP viability, ATP luminescence, 18 h; Potency, µM (top dose mostly 46.1 µM), without a hit: top-dose activity change, negative = cytotoxicity, actives largely listed as cytotoxic
#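 CellTiter-Glo luminescence gave cytotoxicity after 18 hours at 37 degrees C. The cells were HepG2 CAGA-GFP in 1% FBS DMEM, stimulated with 500 pg/mL TGF-beta after compound addition. %Activity was normalised to no-cell wells (complete cell-killing) and DMSO (no toxicity), and curves were fitted and classified.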
# HT1080 IDH1KD tx: toxicity to HT-1080 IDH1 knockdown cells (counter line); Potency, µM (series often up to 46.1 µM), for inactives: at the top dose activity, negative = toxicity, most hits filed as cytotoxic; HT-1080 IDH1 knockdown viability, ATP luminescence, 48 h; 360,000 compounds, 2% hits;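 also: 0% = DMSO wells and -100% = cell-free medium wells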
#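 Viability of IDH1-knockdown HT-1080 fibrosarcoma cells was assessed by CellTiter-Glo after 48 h at 37 °C with titrated compound; concentration-effect curves were classified by fit quality and response size.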
# DT40 TDP1 CPT: growth inhibition of DT40 Tdp1-/-;hTDP1 cells with camptothecin (screen for TDP1 inhibitors); chicken DT40 Tdp1-/-;hTDP1 cells + 20 nM CPT, ATP luminescence, 48 h; Potency, µM (highest dose often 46.2 µM), for the others: top-dose activity change, negative = growth inhibition, actives largely listed as inhibitors; 420,000 compounds, 12% hits; AID 686979; also: % is scaled to controls: 0 for no effect and ±100 for the full control effect; nearly all actives have a fitted effect of over 55% in size
#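 Cell growth measured by CellTiter-Glo luminescence after a minimum 48 h, 37 C compound exposure with 20 nM CPT in Tdp1-knockout DT40 cells stably expressing hTDP1, seeded 400/well; qHTS titration format.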
# DT40 TDP1 no CPT: qHTS for Inhibitors of human tyrosyl-DNA phosphodiesterase 1 (TDP1): qHTS in cells in absence of CPT | DT40 Tdp1-/- hTDP1 cells, no CPT, ATP luminescence, 48 h | Potency, µM (top dose mostly 46.2 µM), for the others: at the highest dose activity change, negative = growth inhibition, usual class: inhibitors | 420,000 compounds, 15% hits | AID 686978, 2013; also: % is scaled to controls: 0 for no effect and ±100 for the full control effect; nearly all actives have a fitted effect of over 55% in size
#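 No-CPT arm: Tdp1-/-;hTDP1 DT40 cells (400/well) plus compounds, incubated ≥48 hr at 37 °C. Readout CellTiter-Glo luminescence.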
# * hit, by the source's call; u = inconclusive; x = no result given; [ ] = remark or other dose. Calls follow the shape of the dose curve; as a rule, active = well fitted curve in the direction sought with a large enough effect; inconclusive = small, poorly fitted or top-dose-only effect, or another doubt; inactive = no such curve, though single readings can be large; an effect the other way counts as inactive or inconclusive. Potency is read from the fitted curve at half-maximal effect.
SMILES,HT1080-NT tox,TGFb SMAD3 inh,HepG2 tox,HT1080 IDH1KD tx,DT40 TDP1 CPT,DT40 TDP1 no CPT
COc1ccc(OC)c(/C=C2/Sc3ccccc3C2=O)c1,-9%,23%,8%,7%,0%,-8%
Cc1cc(=O)[nH]c(SCC(=O)O)c1C#N,13%,6%,3%,11%,3%,0%
CCCC12CN3CC(C)(CN(C1)C3c1ccc(CC)cc1)C2=O (stereo not drawn),x,2%,9%,x,u,4.6µM*
C[C@H]1CN([C@@H](C)CO)C(=O)CCCn2cc(nn2)CO[C@@H]1CN(C)S(=O)(=O)c1ccc(Oc2ccccc2)cc1,14%,12%,-13%,3%,-22%,-1%
COC(=O)Cn1cnc2c(C#N)c3n(c2c1=O)CCCCC3,9%,30%,3%,3%,-24%,-5%
CCOc1ccccc1CNS(=O)(=O)c1ccc(-c2coc(C)n2)cc1,x,-12%,-16%,x,16µM*,16µM*
COc1ccccc1/C=C/C(=O)NCC(=O)N/N=C/c1ccccc1,0%,2%,-4%,4%,3%,6%
COc1cccc(Nc2nc(C(N)c3ccccc3)cs2)n1 (stereo not drawn),u,u,-55%,u,9.2µM*,12µM*
O=C1Nc2ccc(I)cc2C1=Cc1cc(Br)c(O)c(Br)c1,x,4%,8%,x,10µM*,11µM*
CC(=O)N1CCc2cc(S(=O)(=O)NCCC(=O)NCCc3ccc(Cl)cc3)ccc21,11%,-12%,-1%,3%,16µM*,u
Cc1cc(NC(=O)c2sccc2C)n(-c2nc3ccccc3[nH]2)n1,u,u,-15%,-27%,u,16µM*
O=C(Nc1ccc(F)c(Cl)c1)C1CCCN(c2cnccn2)C1 (stereo not drawn),13%,-19%,-2%,0%,u,u
COc1ccc(CN2CCCC(N3CCN(c4ccc(OC)cc4)CC3)C2)cc1 (stereo not drawn),3%,0%,-12%,0%,-1%,-17%
Cc1ccc(-n2[nH]c(C)c(C=NCc3ccncc3)c2=O)cc1,u,-9%,-109%,u,u,u
CC(C)(C)CC(=O)Nc1cccc2c1CCCC2,6%,u,0%,10%,-4%,-13%
O=C(NCc1ccc(F)cc1)C1CCCN(c2ncnc3onc(-c4ccc(F)cc4)c23)C1 (stereo not drawn),x,-15%,-24%,x,21µM*,16µM*
[C-]#[N+]c1cc(-c2ccncc2)c(C)[nH]c1=O,x,x,x,x,7%[92.5 µM],2%[92.5 µM]
O=C(Nc1cccc(C(F)(F)F)c1)OCCN1CCN(Cc2ccccc2)CCC1=O,-2%,u,-14%,0%,21µM*,u
CC(=O)C(=Cc1ccccc1)c1ccccc1,2%,x,x,2%,u,-28%
Cc1ccc(-c2nnn(CC(=O)N(CCCO)C(C(=O)NC3CCCC3)c3ccc(F)cc3)n2)o1 (stereo not drawn),23%,-6%,4%,9%,-13%,u
Cc1ccccc1-c1cc2nc(NCc3ccccc3F)n(C)c(=O)c2s1,u,u,-41%,u,7.3µM*,6.5µM*
CC1(C)c2ccccc2N2CC(=O)N[C@@]21/C=C/C=C/c1ccccc1,10µM*,u,21%,u,u,u
CCOc1ccc(-c2ncncc2-c2ccc(OC)c(OC)c2)c(O)c1,1%,-10%,-5%,-1%,u,13%
COc1cccc(Cc2n[nH]c(=S)n2Cc2ccco2)c1,-5%,6%,2%,-21%,-24%,-11%
Cc1nn(C)cc1CN(C)C(=O)C1CCC(=O)N(CCc2cccc(F)c2)C1 (stereo not drawn),-3%,1%,1%,-3%,-25%,6%
SMILES,HT1080-NT tox,TGFb SMAD3 inh,HepG2 tox,HT1080 IDH1KD tx,DT40 TDP1 CPT,DT40 TDP1 no CPT
Cc1cc(C)n(-c2nc3ccccc3nc2N2CCN(c3cccc(C(F)(F)F)c3)CC2)n1,x,u,-22%,x,18µM*,u
Nc1nc(NCc2ccco2)nc(N2CCCCCC2)c1[N+](=O)[O-],u,u,-13%,-17%,21µM*,16µM*
CCS(=O)(=O)N1CCN(c2ccc(C(=O)NC34CC5CC(CC(C5)C3)C4)cc2[N+](=O)[O-])CC1,6%,1%,-24%,8%,12µM*,7.3µM*
CCCNC(=O)c1ccccc1NC(=O)c1ccccc1N(C)S(=O)(=O)c1ccc(C)cc1,u,0%,-21%,u,u,18µM*
O=C1CCCC(O)=C1C=Nc1ccc(O)cc1,-1%,11%,-20%,-2%,u,26µM*
CCC(C)C(=O)N1CCCC(c2nc(-c3cccs3)no2)C1 (stereo not drawn),1%,-27%,-21%,1%,-21%,u
COc1ccc(NC(=O)Cn2nnc(C(=O)Nc3ccccc3C)c2N)cc1,-2%,0%,-13%,8%,-2%,-5%
CCCCn1nnnc1C(c1cc2ccccc2o1)N1CCN(c2cc(C)nc3ccccc23)CC1 (stereo not drawn),18µM*,x,x,u,u,u
Cc1nc2nc(C)c(NS(=O)(=O)c3ccc4c(c3)CCCC4)c(=O)n2[nH]1,14%,-8%,-23%,11%,6%,2%
CCN1CCOC(=O)C1CC(=O)Nc1ccc(C(C)=O)cc1 (stereo not drawn),x,u,-10%,x,21µM*,10µM*
CCC1CN(CCNC(=O)c2cc(C)nn2CC)Cc2cc(OC)ccc2O1 (stereo not drawn),x,x,x,x,-3%[9.04 µM],u
O=C(COC(=O)c1cccc2c1C(=O)c1ccccc1C2=O)NC1CCCCC1,u,u,-8%,u,u,u
COc1ccc(C)cc1N(C(=O)COc1cccc(F)c1)c1nc2ccccc2s1,-12%,-18%,0%,-21%,u,u
CCOc1ccc(-c2cccc(NS(=O)(=O)c3ccccc3C(F)(F)F)c2)nn1,x,-5%,-53%,x,u,26µM*
CCOc1ccccc1C(=O)NC1CC2CCCC(C1)N2Cc1ccc(C)cc1 (stereo not drawn),-10%,-10%,1%,3%,u,21µM*
CCOC(=O)COc1ccccc1C(=O)c1cnn(-c2ccccc2)c1,4%,-14%,-1%,0%,-13%,u
